Source: the supplement of paper PMC6555819

How the values were obtained:
Experiment in all cases: PBM binding z-score (relative to random genomic background probes); higher = stronger binding; sequences stand for … in GC…GCGATTGACAGCGTAGAATGAAGG
[1] = tested on: FXR:RXRa (NR concentration 270 nM, RXRa partner concentration 90 nM)
In short: (§1)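 The probes on custom Agilent 4×180K protein-binding microarrays were double-stranded, with 34-nt variable regions bearing direct-repeat seeds, single-nucleotide variants, half-site ablations and random human genomic background sequences. Incubation lasted 1 h with ligand-free nuclear receptor dimers in PBS pH 7.4, 2% milk, 0.02% Triton X-100, 1 mM DTT, 0.2 mg/mL BSA and 0.4 mg/ml salmon testes DNA. Antibodies against each partner (one per run) detected bound dimers, and fluorescence scans were regression-normalized. Binding z-scores take the random background probes as reference.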

[2] = tested on: LXRa:RXRa (NR concentration 270 nM, RXRa partner concentration 90 nM)
In short: as §1

[3] = tested on: LXRa homodimer (NR concentration 270 nM)
In short: as §1

[4] = tested on: LXRb:RXRa (NR concentration 270 nM, RXRa partner concentration 90 nM)
In short: as §1

[5] = tested on: LXRb homodimer (NR concentration 270 nM)
In short: as §1

[6] = tested on: PPARa:RXRa (NR concentration 270 nM, RXRa partner concentration 90 nM)
In short: as §1

[7] = tested on: PPARg:RXRa (NR concentration 180 nM, RXRa partner concentration 90 nM)
In short: as §1

[8] = tested on: PPARg:RXRa 270nM:90nM, anti-RXR (NR concentration 270 nM, RXRa partner concentration 90 nM)
In short: as §1

[9] = tested on: PPARg:RXRa 30nM:10nM, anti-RXR (NR concentration 30 nM, RXRa partner concentration 10 nM)
In short: as §1

[10] = tested on: PPARg:RXRa 90nM:30nM, anti-RXR (NR concentration 90 nM, RXRa partner concentration 30 nM)
In short: as §1

[11] = tested on: PPARg:RXRa DBDmut IVT, anti-RXR (DBD mutation: RXRa K156A/R161A, NR concentration 270 nM, RXRa partner concentration 90 nM)
In short: as §1

[12] = tested on: PPARg:RXRa IVT, anti-PPARg (NR concentration 270 nM, RXRa partner concentration 90 nM)
In short: as §1

[13] = tested on: PPARg DBDmut:RXRa IVT, anti-PPARg (DBD mutation: PPARg1 K132A/R137A, NR concentration 270 nM, RXRa partner concentration 90 nM)
In short: as §1

[14] = tested on: PPARg DBDmut IVT, anti-PPARg (DBD mutation: PPARg1 K132A/R137A, NR concentration 270 nM)
In short: as §1

[15] = tested on: PPARg homodimer (NR concentration 180 nM)
In short: as §1

[16] = tested on: PXR:RXRa (NR concentration 270 nM, RXRa partner concentration 90 nM)
In short: as §1

[17] = tested on: PXR homodimer (NR concentration 270 nM)
In short: as §1

[18] = tested on: RARa:RXR (NR concentration 270 nM, RXRa partner concentration 90 nM)
In short: as §1

[19] = tested on: RARa homodimer (NR concentration 270 nM)
In short: as §1

[20] = tested on: RARb:RXRa (NR concentration 270 nM, RXRa partner concentration 90 nM)
In short: as §1

Sequence	PBM binding z-score [1]	PBM binding z-score [2]	PBM binding z-score [3]	PBM binding z-score [4]	PBM binding z-score [5]	PBM binding z-score [6]	PBM binding z-score [7]	PBM binding z-score [8]	PBM binding z-score [9]	PBM binding z-score [10]	PBM binding z-score [11]	PBM binding z-score [12]	PBM binding z-score [13]	PBM binding z-score [14]	PBM binding z-score [15]	PBM binding z-score [16]	PBM binding z-score [17]	PBM binding z-score [18]	PBM binding z-score [19]	PBM binding z-score [20]
TTACCATGGTGAAAGGTCGTTGATGCACGCCTTG	1.54	1.93	0.41	2.22	-0.316	4.04	5.88	6.89	5.62	8.01	0.72	2.89	0.347	-0.209	0.983	2.74	0.676	3.2	-0.159	1.94
CCGACTGGGGCAAAGGCTACCATACTCAGTACGA	-0.192	-0.314	-0.186	-0.213	-1.35	2.78	6.74	6.84	5.04	6.61	2.79	3.71	-0.0188	-0.284	0.531	-0.487	-0.267	-0.203	-0.204	0.812
CGAACTAGGTCATCCAGGACAGTGATTACATTGA	4.19	2.8	0.631	2.2	-0.108	4.62	7.63	6.33	3.95	5.79	8.17	8.1	1.9	1.24	1.15	1.95	1.25	2.17	0.703	3.98
TCAGACAGGGGAAGGTAACTCAGGTACGCAGTCG	0.82	1.65	0.166	1.3	0.859	0.994	0.622	2.06	3.77	2.68	2.26	0.171	0.134	-0.73	0.755	0.624	0.441	0.193	0.801	0.352
TCTCGGAGGACACGGAGGTCAGAGCTTTCCAGAG	1.72	1.54	0.806	1.13	-1.06	2.22	0.548	1.54	1.85	1.75	1.26	1.06	-0.769	-1.39	1	2.45	2.46	2.29	-0.596	3.25
CCAGACAAGTGAGAAGGTAACTCAGCCTCGATTA	-0.1	0.185	0.265	0.312	0.105	-0.0657	0.295	-0.204	-0.274	-0.419	0.321	-0.293	-0.675	-0.316	1.29	-0.132	0.602	0.088	1.08	0.0534
CCTCGTAGGACAGAAGGTCAGAGCTGTCCGCTTT	1.05	1.85	0.197	1.35	-0.387	2.11	-0.00358	1.14	-0.551	0.426	0.395	0.358	-0.69	-1.03	1.25	1.47	-0.0848	2.1	-0.0313	3.02
AGAATGAGGTTATACGTAGATCCGGGAAGAAAGT	1.84	1.4	-0.0656	1.27	-0.0516	3.09	1.65	2.1	0.93	1.68	3.81	2.11	0.942	0.253	0.53	0.73	0.508	1.02	0.0175	1.27
CAGCCTAGGTCAGGACCAGTATAGGAGGAACGTT	1.48	0.848	-0.0859	0.663	-0.972	1.94	0.905	0.922	-0.12	0.355	1.07	1.37	-0.507	-1.17	0.861	0.277	-0.104	0.885	0.139	3.26
GGAACGAGGGCATTGGAGTTGATAGCATGGCGAT	0.624	1.25	-0.304	-0.0971	-0.75	1.36	0.831	0.611	-0.313	-0.0775	3.13	1.96	-0.193	-0.133	0.272	2.48	0.836	0.409	-0.598	1.72
TTACCAAGGTGAAAGGTCTTTGATGCACGCCTTG	1.27	1.01	-0.494	1.07	-0.549	3.54	5.56	6.21	4.99	6.07	2.19	4.37	0.282	0.356	1.16	1.19	-0.419	1.96	0.0646	1.96
TCATATAGGTAAAGGAGAAAGTCGAACGATATGA	0.86	0.393	-0.261	0.259	-0.317	1.11	1.53	2.56	3.86	3.22	3.55	2.2	1.76	0.854	0.0719	0.215	-0.235	0.407	0.331	0.251
TAGCCTAGGTCATCCAGGGGCCAGTATAGAAAGC	4.4	3.37	0.176	2.82	0.318	3.66	2.57	2.47	0.738	1.52	1.23	2.73	0.724	-0.3	1.93	2.6	-0.246	3.55	0.127	3.98
GCAGACAGGTGGAACGCAGGTAACTCAGGGTGGC	-0.427	-0.547	-0.822	-0.84	-1.13	-0.427	0.342	-0.6	-0.85	-1.06	-0.523	-0.717	-1.02	-1.2	-0.728	-0.719	-0.596	-0.428	-1.35	-0.55
ATCTCTAGGTAAGACGCAGTTCAGTGAAGAACGC	0.238	0.0302	0.0448	-0.176	0.151	-0.0926	0.38	0.423	0.101	0.323	1.69	0.781	-0.276	0.85	0.0862	0.526	0.389	-0.309	0.278	0.0267
TGCATGAGGTTAAAGATCAGGGAACGTGGCGTCG	3.2	2.84	0.267	1.84	0.579	3.89	4.03	4.6	2.43	4.38	0.0827	1.55	0.0491	0.396	1.07	2.23	0.0644	2.93	0.611	2.23
TCATATAGGTAAAAGTTGAAAGTCGGTGTGGTAA	1.54	1.21	0.41	1.21	-0.0163	4.24	7.51	7.35	7.31	8.17	4.15	3.58	0.876	1.75	1.63	0.929	0.491	1.56	1.48	1.04
AGTCAAAGTTCAGGACGAGGTAACGGAAAGCACG	3.52	3.93	0.925	1.77	0.134	3.46	4.45	4.88	1.83	3.87	-0.203	2.06	0.787	0.337	2.37	2.66	1.31	2.62	0.344	4.22
GCGGCTAGGTCAGGTTGGTCAGCTAACGGGTACG	1.14	0.573	-0.172	0.648	-0.613	1.33	0.166	0.609	-0.687	0.275	1.28	1.36	-1.08	-0.633	0.749	0.325	-0.293	0.825	-0.0979	3.26
